From the OligoGym collection

target: RABGEF1; assay: pooled miR-30 sensor sort-seq; sequence = guide strand; details: shRNA
Also: reference of the scale not given here.

Sequence	sensor-assay potency score (higher = more potent)
TTTCTTTTCTTCAAACTTGGAG	-0.131
TTATCTTCTCGACTCTTTCTGG	-0.279
TTCATTAACAGGGACACACAGC	-0.293
TTATACATTTGCTTGACGCCTA	0.54
TTCACTGTGGTAACCTTGCGGG	-0.0581
TTCTTCAATGCTTAGATCCCTT	-0.412
TTGAATGGCAAGATCTTTCTTC	0.743

target: RAD18; assay: as above; details: shRNA

Sequence	sensor-assay potency score (higher = more potent)
TTTTCTTTTATCAACAACTCTG	0.0462
TACTTTGACAGCAAGATTCTTT	0.474
TTTTCTAGCCTGATCCACCAGA	-0.673
TAGAATTTAGCATCTTTCCTTG	-0.0135
TTTCATTGAGTTTACTAGCTTC	0.211
TTCTGTGTCTTGAAGATCGTTT	0.506
TTTGTGAACAGAACTTCTGAGG	-0.395
TTTTGTGAACAGAACTTCTGAG	0.451
TATAAATAGAAAATCTATCTGT	0.122
TTTCCTTCTTCTCTTCGCGTGA	-0.0825
TTTATCAACAACTCTGATGTAG	1.04
